Measurements from PubChem BioAssay AID504441 (Broad Institute, 2011).
Among all 310,000 compounds or so, about 1,300 (0.42%) were called active. Rule as the data show it: active = inhibition above about 50%; inactive = the rest. Shown is part of a subset that was picked to be rich in actives.

Each compound was assayed against Dual specificity tyrosine-phosphorylation-regulated kinase 1A (Rattus norvegicus) (UniProt Q63470) (assay: rat Dyrk1A kinase inhibitors, primary screen, biochemical, single point, plate reader (AID 504441;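 also: plate controls were vehicle with enzyme for no effect and no enzyme for full effect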)). Settings: ADP-Glo luminescence, NFATc1 peptide, at 12.5 µM, active compounds read high.
In the case of CCCN(CC(=O)Nc1ccccc1C)C(=O)c1ccc(OCC(=O)N2CCOCC2)c(OCC)c1, the inhibition is reported as -7.61% (inactive). CN1C(=O)/C(=C\c2ccc(-c3ccccc3)o2)SC1=S was tested, and the inhibition was -4.31% (inactive). With CC(=O)OCC1(O)CC23CCC4c5ccoc5CCC4(C)C2CCC1C3 (configuration not stated) the inhibition was 7.82% (inactive). COc1ccc(S(=O)(=O)N(C)C[C@H]2Oc3ccc(NS(=O)(=O)c4cccs4)cc3CC(=O)N([C@H](C)CO)C[C@H]2C)cc1 was tested, and the inhibition was 55.4% (active). In the case of Cc1ccc(-n2c(C)cc(/C=N/Nc3ccc([N+](=O)[O-])cn3)c2C)c(C)c1, the inhibition is reported as -4.85% (inactive). In the case of COc1cc(C2c3cc4c(cc3C(O)C3COC(=O)C23)OCO4)cc(OC)c1OC (configuration not stated), the inhibition is reported as 0.167% (inactive). For O=C(Nc1ccc2ccccc2c1[N+](=O)[O-])c1ccccc1, the inhibition was 3.22% (inactive). Cc1noc(NS(=O)(=O)c2ccc(NC(=O)c3oc4ccc(F)cc4c3C)cc2)c1C was tested, and the inhibition was 60% (active). In the case of CC(=NNC(=S)N1CCCCCC1)c1ccccn1, the inhibition is reported as 0.973% (inactive). O=C1N=C(N2CCc3ccccc3C2)S/C1=C\c1ccc(O)cc1 was tested, and the inhibition was 70.6% (active). For CCc1cc2c(N3CCN(c4nnc(CC)s4)CC3)ncnc2s1, the inhibition was 25.4% (inactive). O=C1C(Cl)=C(Oc2ccccc2)C(=O)c2ccccc21 was tested, and the inhibition was 35.4% (inactive). With CCN(CC)S(=O)(=O)c1cccc(NC(=O)c2ccc(S(=O)(=O)N3CCCC3)cc2)c1 the inhibition was 1.24% (inactive). With COc1c(O)cc2oc(-c3ccc(O)c(O)c3)cc(=O)c2c1O the inhibition was 50.5% (active). For C[C@@H]1O[C@@H](OC[C@H]2O[C@@H](Oc3c(-c4ccc(O)cc4)oc4cc(O)cc(O)c4c3=O)[C@H](O)[C@@H](O)[C@@H]2O)[C@H](O)[C@H](O)[C@H]1O, the inhibition was 66.5% (active). With COc1ccc2oc(N)nc2c1 the inhibition was 7.05% (inactive). For CCC1(C)COC(c2ccc(OC)c(OC)c2)OC1 (configuration not stated), the inhibition was 2.1% (inactive). With O=C(NC(Nc1nc2ccc([N+](=O)[O-])cc2s1)(C(F)(F)F)C(F)(F)F)c1ccccc1 the inhibition was 73.9% (active). With NC(=O)c1ncn([C@@H]2O[C@H](CN=C3NS(=O)(=O)c4ccccc43)[C@@H](O)[C@H]2O)n1 the inhibition was 3.02% (inactive). In the case of COc1ccc(C2NCCCC2c2ccccc2)cc1 (configuration not stated), the inhibition is reported as -2.56% (inactive). For CCOC(=O)Cn1c(-c2cccnc2Cl)nc2ccccc21, the inhibition was 80.1% (active). With O=C(NCC1CCCCC1)NCC1CCCCC1 the inhibition was 7.91% (inactive). In the case of COc1ccc(OC)c(Cc2cnc3nc(N)nc(N)c3c2C)c1, the inhibition is reported as -1.98% (inactive). In the case of O=C1N=C(N2CCCC2)S/C1=C\c1cccc(Br)c1, the inhibition is reported as -2.99% (inactive). O=C1CSC(=S)N1/N=C/c1ccc(O)c([N+](=O)[O-])c1 was tested, and the inhibition was 90.8% (active). With O=C(Nc1cccc(-c2nc3ccccc3[nH]2)c1)c1ccc(C(=O)Nc2cccc(-c3nc4ccccc4[nH]3)c2)cc1 the inhibition was 4.53% (inactive). With C=C(C)Cn1c(N2CCN(CC)CC2)nc2c1c(=O)[nH]c(=O)n2C the inhibition was 55.9% (active). In the case of O=C(Nc1ccccc1)Oc1cccc2cccnc12, the inhibition is reported as 7.72% (inactive). For c1coc(CNc2ncnc3ccccc23)c1, the inhibition was 6.44% (inactive). Cn1c(=O)[nH]c(=O)c2c1nc(N1CCN(C(c3ccccc3)c3ccccc3)CC1)n2CCO was tested, and the inhibition was 1.27% (inactive). In the case of CC(C)c1ccc(C=NNc2ccc([N+](=O)[O-])cn2)cc1, the inhibition is reported as -3.91% (inactive). For CC(=O)Oc1ccc2c(c1)C(=O)c1ccccc1C2=O, the inhibition was 53.6% (active). NNC(=O)c1nnn(-c2nonc2N)c1CN1CCCC1 was tested, and the inhibition was 15.1% (inactive). In the case of CC1CN(c2nc(Nc3ccccc3)nc(N)c2[N+](=O)[O-])CC(C)O1 (configuration not stated), the inhibition is reported as 42% (inactive). CCOC(=O)C1CCCN(C(=O)C2CCN(S(=O)(=O)c3ccc(Cl)c(C(F)(F)F)c3)CC2)C1 (configuration not stated) was tested, and the inhibition was -9.38% (inactive). In the case of CN1C(c2ccc(F)cc2)=CS/C1=C(/C#N)c1nnc2n1-c1ccccc1SC2, the inhibition is reported as -1.31% (inactive). With CCOc1ccc(CCNC(=O)CCc2nnc3ccc(N4CCCC4)nn23)cc1OCC the inhibition was 17.6% (inactive). In the case of C=CC(=O)Nc1ccc(Nc2ccnc(Nc3ccc(N4CCN(C)CC4)cc3)n2)cc1, the inhibition is reported as 24.1% (inactive). For COc1ccc(/C=C2/CCCc3ccccc3C2=O)cc1, the inhibition was 11.6% (inactive). Cc1ccccc1Nc1nc(-c2cccnc2)cs1 was tested, and the inhibition was 9.73% (inactive). With CCc1cc2c(NC(Cc3ccccc3)C(=O)O)ncnc2s1 (configuration not stated) the inhibition was 2.6% (inactive). In the case of O=C(Nc1cccc2ncccc12)c1ccc(-c2ccc(Cl)cc2Cl)o1, the inhibition is reported as 12.4% (inactive). For COc1ccccc1C(=O)c1ccccc1C(=O)c1ccccc1, the inhibition was 1.1% (inactive). With COc1ccc(-c2nc3cc(C)ccn3c2NC2CCCCC2)cc1SC1CCCCC1 the inhibition was 1.83% (inactive). With O=C(Nc1cccc(Br)c1)C1CC(=O)N(C2CCCC2)C1 (configuration not stated) the inhibition was -2.1% (inactive). For CCc1nnc(NC(=O)c2cc(S(=O)(=O)N3CCN(CC)CC3)ccc2Cl)s1, the inhibition was 7.13% (inactive). With O=C(CC1SCCNC1=O)Nc1ccc(Cl)c(Cl)c1 (configuration not stated) the inhibition was -4.03% (inactive). With Cc1cccc(NC(=S)N2CCC(C(=O)c3ccc(F)cc3)CC2)c1 the inhibition was 10.4% (inactive). O=C1NCC(Nc2ccccc2)C(=O)N1 (configuration not stated) was tested, and the inhibition was -0.332% (inactive). With O=C1/C(=C\c2ccc(O)cc2)CCC1CNc1ccc(Cl)cc1 (configuration not stated) the inhibition was 2.38% (inactive). In the case of O=C1C=C(NS(=O)(=O)c2ccccc2)C(=O)c2ccccc21, the inhibition is reported as 0.22% (inactive). O=C(O)c1cc(Cl)c(Cl)cc1C(=O)Nc1cccc2ncccc12 was tested, and the inhibition was 31.9% (inactive). With CSc1ccc(S(=O)(=O)N2CCC(C(=O)NCCc3ccccc3)CC2)cc1 the inhibition was -0.684% (inactive). For COc1cccc(NC(=S)N(CCc2c(C)[nH]c3ccccc23)Cc2ccco2)c1, the inhibition was 7.39% (inactive). With COc1ccc(CCC(=O)Nc2ccc(Cl)c(S(=O)(=O)N3CCOCC3)c2)cc1OC the inhibition was -1.66% (inactive). For Cc1nn(-c2ncccn2)c2c1C(=O)CC(C)(C)C2Br (configuration not stated), the inhibition was 6.11% (inactive). With O=C1c2ccccc2C(=O)C1C(=O)C1CC1 the inhibition was -4.93% (inactive). With COc1cc2c(cc1OC)C1C(=O)c3cc(OS(C)(=O)=O)c(OC)cc3C1N(C)C2=O (configuration not stated) the inhibition was 3.14% (inactive). With COC(=O)C(C)Oc1ccc2c(c1)O/C(=C\c1cccc(Br)c1)C2=O (configuration not stated) the inhibition was -2.95% (inactive). In the case of Nc1nc(SCc2ccc([N+](=O)[O-])cc2)c2ncn(C3OC(CO)C(O)C3O)c2n1 (configuration not stated), the inhibition is reported as 56.9% (active). In the case of NC(=O)C1(N2CCCC2)CCN(Cc2ccccc2)CC1, the inhibition is reported as -3.22% (inactive). For CCc1ccc(/C=C2\SC(N3CCOCC3)=NC2=O)cc1, the inhibition was 2.74% (inactive).
